Results on one compound are retold here after PubChem BioAssay AID1547 (National Center for Advancing Translational Sciences (NCATS), 2009).

This assay in a line: Secondary Assay for lipid storage modulators. NEFA Incorporation/Release. The conditions noted are these: AML12 cells, [3H]oleic acid NEFA release, at 5 µM, stronger effect = lower value. The text has this:
Data Source: University of Maryland BioAssay Type: Secondary Description: NIH Molecular Libraries Probe Production Centers Network [MLPCN] NIH Chemical Genomics Center [NCGC] Assay Submitter (PI): Carole Sztalryd; GRECC/Geriatrics, Veterans Affairs Medical Center, Department of Medicine, School of Medicine, University of Maryland, Baltimore, Maryland, USA. Beller, Mathias; Max-Planck-Institut fur Biophysikalische Chemie, Germany. NCGC Assay Overview: Storing lipids as a reservoir for energy or the anabolism of elementary metabolites is a common feature of probably all cells and is conserved from bacteria to humans. The universal cellular lipid storage organelle is the so-called lipid storage droplet (LD). Although ubiquitous, LDs share a simple structure composed of a hydrophobic core that harbors the storage lipids, which is shielded by a droplet-specific phospholipid monolayer to which proteins are attached. The current model of LD biogenesis involves an incorporation of the lipid core into the membrane leaflets of the endoplasmic reticulum (ER) followed by a subsequent budding-like maturation of a LD, which ultimately pinches off. Once released, LD volume can increase by localized lipogenesis or fusion of existing droplet. Storage lipids are re-mobilized enzymatically by lipase activity. Lipase regulation in the adipocyte is heavily studied and involves multiple components including catecholamine signaling, the LD-associated proteins Perilipin and comparative gene identification (CGI-58) and at least two lipases named hormone sensitive lipase (HSL) and adipocyte triglyceride lipase (ATGL). LD regulation outside of the adipocyte is poorly understood and only few components are known. However, there is an urgent need to learn more about ectopic fat depots as mislocalized storage of lipids, for example in the liver or muscle, is an eminent health problem associated with insulin resistance or the metabolic syndrome. We developed a laser-scanning cytometer assay to enable 1,536-well screening and combined the results of the small molecules screen with an RNAi database based on lipid storage. […]
Assay Protocol Summary: Measurements of NEFA released from lipid droplets or incorporated into the TG fraction were performed as previously described. […] Lipolysis was determined by measuring radioactivity released into the media in 1 h. […] Lipids were extracted by the Bligh-Dyer method, and 10% of the total lipid was analyzed by thin layer chromatography. AML12 cells treated with or without specific siRNAs were additionally incubated with either vehicle (DMSO), 5 uM of Exo1 (12.5 mg/ml DMSO), or BFA (10 mg/ml DMSO) during the time of radioactivity release into the media (2 h). NEFA incorporation into the TG fraction and NEFA release are calculated as […]/mg protein. […]

Activity calls are given as the source filed them.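 How the source made its calls: active means compound that significantly cut labelled fatty acid release from lipid-loaded liver cells compared with solvent alone; inactive means the rest.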

As to `COC(=O)c1ccccc1NC(=O)c1ccc(F)cc1`, the NEFA release change is -0.35 nmol/mg (active). This compound had an NEFA release change (gammaCOP siRNA treatment) of -0.3 nmol/mg. The NEFA release change (measured here: ATGL siRNA treatment) is -0.63 nmol/mg. The compound also had an NEFA release change (measured here: control siRNA treatment) of -0.47 nmol/mg.
